Hit rate of the full screen: of about 5,500 compounds, about 2,000 (36%) were called active. About 18% were inconclusive and are not listed. Rule as the data show it: active = normalized growth mostly below about 0.91 (no sharp cut-off); inconclusive = no clear call, values can overlap the other calls; inactive = mostly above about 0.92. This is one part of the list.
Assay: chemical genetic growth profiling, strain panel (AID 1159580);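 also: tested at 20 µM; growth read once vehicle control cultures reached saturation at 30 °C; 1 = growth at the plate median or of vehicle wells; lower values mean less growth of the strain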
Settings: growth OD

Measured: normalized growth

CCOC(N)=O
inactive: S. cerevisiae deletion strains, locus YJR075W, strain HOC1, hits give low values 1.01 | S. cerevisiae deletion strains, locus YKL009W, strain mrt4, hits give low values 1.02 | S. cerevisiae deletion strains, locus YKL068W, hits give low values 1.01 | S. cerevisiae deletion strains, locus YKL085W, strain MDH1 (second series), hits give low values 1 | S. cerevisiae deletion strains, locus YKL085W, strain MDH1, hits give low values 1 | S. cerevisiae deletion strains, locus YKL160W, strain elf1, hits give low values 0.994 | S. cerevisiae deletion strains, locus YKL190W, strain CNB1, hits give low values 1 | S. cerevisiae deletion strains, locus YKR001C, strain vps1, hits give low values 1.01 | S. cerevisiae deletion strains, locus YKR026C, strain gcn3, hits give low values 0.992 | S. cerevisiae deletion strains, locus YKR091W, strain srl3, hits give low values 0.992 | S. cerevisiae deletion strains, locus YLL001W, strain dnm1, hits give low values 1.01 | S. cerevisiae deletion strains, locus YLL026W, hits give low values 0.998 | S. cerevisiae deletion strains, locus YLL041C, strain sdh2, hits give low values 0.995 | S. cerevisiae deletion strains, locus YLR027C, strain aat2, hits give low values 0.996 | S. cerevisiae deletion strains, locus YLR039C, strain RIC1, hits give low values 1.01 | S. cerevisiae deletion strains, locus YLR058C, strain SHM2, hits give low values 1 | S. cerevisiae deletion strains, locus YLR102C, strain apc9, hits give low values 1.02 | S. cerevisiae deletion strains, locus YLR113W, strain HOG1, hits give low values 0.989 | S. cerevisiae deletion strains, locus YLR221C, strain rsa3, hits give low values 0.992 | S. cerevisiae deletion strains, locus YLR258W, strain gsy2, hits give low values 0.99 | S. cerevisiae deletion strains, locus YLR262C, strain YPT6 (second series), hits give low values 0.998 | S. cerevisiae deletion strains, locus YLR262C, strain YPT6, hits give low values 0.977 | S. cerevisiae deletion strains, locus YLR268W, strain sec22, hits give low values 1 | S. cerevisiae deletion strains, locus YLR320W, strain mms22, hits give low values 0.988 | S. cerevisiae deletion strains, locus YLR330W, strain CHS5, hits give low values 1.01 | S. cerevisiae deletion strains, locus YLR342W, strain FKS1 (second series), hits give low values 1.04 | S. cerevisiae deletion strains, locus YLR342W, strain FKS1, hits give low values 0.987 | S. cerevisiae deletion strains, locus YLR357W, strain rsc2, hits give low values 0.97 | S. cerevisiae deletion strains, locus YLR370C, strain arc18, hits give low values 0.995 | S. cerevisiae deletion strains, locus YLR371W, strain rom2, hits give low values 1.02 | S. cerevisiae deletion strains, locus YLR384C, strain iki3, hits give low values 0.999 | S. cerevisiae deletion strains, locus YLR418C, strain cdc73, hits give low values 0.996 | S. cerevisiae deletion strains, locus YML016C, strain PPZ1, hits give low values 0.997 | S. cerevisiae deletion strains, locus YML032C, strain rad52, hits give low values 1.02 | S. cerevisiae deletion strains, locus YML120C, strain ndi1, hits give low values 1.02 | S. cerevisiae deletion strains, locus YML124C, strain tub3, hits give low values 0.995 | S. cerevisiae deletion strains, locus YMR058W, strain fet3, hits give low values 1 | S. cerevisiae deletion strains, locus YMR078C, strain ctf18, hits give low values 1.01 | S. cerevisiae deletion strains, locus YMR125W, strain sto1, hits give low values 0.986 | S. cerevisiae deletion strains, locus YMR129W, hits give low values 1 | S. cerevisiae deletion strains, locus YMR205C, strain PFK2, hits give low values 0.982 | S. cerevisiae deletion strains, locus YMR223W, strain ubp8, hits give low values 1.02 | S. cerevisiae deletion strains, locus YMR231W, strain pep5, hits give low values 0.995 | S. cerevisiae deletion strains, locus YMR263W, strain SAP30, hits give low values 0.998 | S. cerevisiae deletion strains, locus YMR307W, strain GAS1, hits give low values 1.02 | S. cerevisiae deletion strains, locus YNL067W, strain RPL9B, hits give low values 0.999 | S. cerevisiae deletion strains, locus YNL071W, strain lat1, hits give low values 1.01 | S. cerevisiae deletion strains, locus YNL128W, strain TEP1, hits give low values 1.01 | S. cerevisiae deletion strains, locus YNL153C, strain GIM3, hits give low values 0.995 | S. cerevisiae deletion strains, locus YNL183C, strain NPR1, hits give low values 0.925 | S. cerevisiae deletion strains, locus YNL209W, strain ssb2, hits give low values 1 | S. cerevisiae deletion strains, locus YNL233W, strain BNI4, hits give low values 1 | S. cerevisiae deletion strains, locus YNL248C, strain rpa49, hits give low values 1 | S. cerevisiae deletion strains, locus YNL250W, strain rad50, hits give low values 1.02 | S. cerevisiae deletion strains, locus YNL271C, strain bni1, hits give low values 1.02 | S. cerevisiae deletion strains, locus YNL298W, strain CLA4, hits give low values 1.02 | S. cerevisiae deletion strains, locus YNL307C, strain MCK1, hits give low values 1.01 | S. cerevisiae deletion strains, locus YNL322C, strain KRE1 (second series), hits give low values 0.994 | S. cerevisiae deletion strains, locus YNL322C, strain KRE1, hits give low values 1 | S. cerevisiae deletion strains, locus YNR049C, strain mso1, hits give low values 1.01 | S. cerevisiae deletion strains, locus YNR052C, strain pop2, hits give low values 1.01 | S. cerevisiae deletion strains, locus YOL006C, strain TOP1, hits give low values 1 | S. cerevisiae deletion strains, locus YOL012C, strain htz1 1.41 | S. cerevisiae deletion strains, locus YOL147C, strain pex11, hits give low values 1.01 | S. cerevisiae deletion strains, locus YOR001W, strain rrp6, hits give low values 0.994 | S. cerevisiae deletion strains, locus YOR061W, strain CKA2, hits give low values 1 | S. cerevisiae deletion strains, locus YOR069W, strain VPS5, hits give low values 1 | S. cerevisiae deletion strains, locus YOR070C, strain gyp1, hits give low values 0.991 | S. cerevisiae deletion strains, locus YOR080W, strain dia2, hits give low values 0.994 | S. cerevisiae deletion strains, locus YOR083W, strain WHI5, hits give low values 1 | S. cerevisiae deletion strains, locus YOR106W, strain vam3, hits give low values 0.998 | S. cerevisiae deletion strains, locus YOR136W, strain idh2, hits give low values 1.01 | S. cerevisiae deletion strains, locus YOR144C, strain elg1, hits give low values 1.01 | S. cerevisiae deletion strains, locus YOR184W, strain ser1, hits give low values 1.01 | S. cerevisiae deletion strains, locus YOR231W, strain MKK1, hits give low values 1 | S. cerevisiae deletion strains, locus YOR265W, strain rbl2, hits give low values 0.986 | S. cerevisiae deletion strains, locus YOR270C, strain vph1, hits give low values 1 | S. cerevisiae deletion strains, locus YOR290C, strain snf2, hits give low values 0.997 | S. cerevisiae deletion strains, locus YOR316C, strain cot1, hits give low values 1.02 | S. cerevisiae deletion strains, locus YPL051W, strain arl3, hits give low values 1 | S. cerevisiae deletion strains, locus YPL055C, strain LGE1, hits give low values 0.976 | S. cerevisiae deletion strains, locus YPL078C, strain atp4, hits give low values 0.989 | S. cerevisiae deletion strains, locus YPL106C, strain sse1, hits give low values 0.969 | S. cerevisiae deletion strains, locus YPL240C, strain hsp82, hits give low values 0.995 | S. cerevisiae deletion strains, locus YPL241C, strain CIN2, hits give low values 0.992 | S. cerevisiae deletion strains, locus YPL256C, strain CLN2, hits give low values 0.987 | S. cerevisiae deletion strains, locus YPR119W, strain clb2, hits give low values 1.01 | S. cerevisiae deletion strains, locus YPR141C, strain kar3, hits give low values 1.01 | S. cerevisiae deletion strains, locus YPR163C, strain tif3, hits give low values 1.01 | S. cerevisiae deletion strains, locus YPR167C, strain met16, hits give low values 1.01 | S. cerevisiae deletion strains, strain wtn01, hits give low values 1 | S. cerevisiae strains, strain wild type, hits give low values 1.01

— PubChem BioAssay AID1159580 (chemical genetic matrix, 2015)
